Sampled rows, rich in hits. Any-hit rate of the full collection: about 7.9%.
HT1080-NT tox: kills 2HG-producing HT-1080-NT fibrosarcoma cells; Potency, µM (top dose mostly 46.1 µM), most hits filed as cytotoxic; 1.6% of 360,000 active; HT-1080-NT fibrosarcoma viability, CellTiter-Glo ATP luminescence, 48 h;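 further: NT is the 2HG producing partner of a matched IDH1 knockdown line; nearly all actives have a fitted effect of over 55% in size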
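HT-1080-NT; 750 cells/well; 5% FBS RPMI; 48 h compound, 37 degrees C; CellTiter-Glo luminescence; curve fitting and curve-class assignment.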
HT1080 IDH1KD tx: HT-1080 IDH1 knockdown cell toxicity (counter line); HT-1080 IDH1 knockdown viability, ATP luminescence, 48 h; Potency, µM (series often up to 46.1 µM), usual class: cytotoxic; 2% of 360,000 active; AID 686971
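After a 2 h attachment period, IDH1KD HT-1080 cells took pin-transferred compound for 48 h at 37 °C; ATP-based luminescence after 10 min room-temperature reagent incubation reported viability.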
SW480 rerep: DNA re-replication induction in SW480 cells | SW480 DNA re-replication, Hoechst DNA content imaging, 48 h | Potency, µM (series often up to 46.1 µM), usual class: activators | 1.8% of 340,000 active; further: nearly all actives have a fitted effect of over 55% in size
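First, 250 cells per well were seeded. Next, compound or vehicle (23 nL) was pinned in, plates sat 48 hr at 37 C. Finally Hoechst was added for 40 min before fluorescence scanning.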
MCF10A rereplic: inducers of DNA re-replication in MCF 10A breast cells. MCF 10A DNA re-replication, Hoechst nuclear intensity, 48 h. Potency, µM (titrated, usually from 46.1 µM), hits mostly activators. 2.9% of 350,000 active. AID 624296; further: nearly all actives have a fitted effect of over 50% in size
KB-3-1 tox: KB-3-1 parental cell cytotoxicity. KB-3-1 viability, CellTiter-Glo ATP luminescence, 72 h. 1.4% of 400,000 active. AID 1347075. Potency, µM (top dose mostly 46.1 µM), usual class: cytotoxic; further: nearly all actives have a fitted effect of over 60% in size
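Cytotoxicity in the drug-sensitive parental line KB-3-1 was scored as loss of CellTiter-Glo luminescence following 72 h incubation with compound. Values come from curve fitting of normalized concentration-response data.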
KB-V1 MDR tox: kills drug-selected multidrug resistant KB-V1 cells; KB-V1 MDR cells viability, CellTiter-Glo, 72 h; Potency, µM (highest dose often 46.1 µM), actives largely listed as cytotoxic; 3.4% of 400,000 active; further: nearly all actives have a fitted effect of over 60% in size
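Potencies derive from concentration-effect curves fitted to normalized luminescence (CellTiter-Glo) of KB-V1 cells treated for 72 h at 37 degrees C in phenol-red-free DMEM containing 10% FBS.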
Numbers stand for hits; 0 = inactive; ? = inconclusive; - = not tested or not shown; [ ] = remark or other dose. The call rests on the fitted dose curve; in most records, active means well fitted curve in the direction sought with a large enough effect; inconclusive means small, poorly fitted or top-dose-only effect, or another doubt; inactive means no such curve, though single readings can be large; an effect the other way counts as inactive or inconclusive.

SMILES | HT1080-NT tox | HT1080 IDH1KD tx | SW480 rerep | MCF10A rereplic | KB-3-1 tox | KB-V1 MDR tox
Cc1ccc(NC(=O)COC(=O)CN2C(=O)COc3ccccc32)cc1 | 0 | 0 | 0[9.22 µM] | 0 | 0 | 0
COc1ccc(/C=C/C(=O)N(C)C2CCS(=O)(=O)C2)cc1 (centres undefined) | 0 | 0 | ? | 0 | 0 | 0
C[C@@H]1C(c2ccccc2)=NN(c2ccc(Br)cc2)[C@H]1C(=O)N1CCOC1=O | 0 | ? | ? | 15µM | ? | 0
c1ccc(CCn2nnnc2C(c2cccnc2)N2CCN(c3nc4ccccc4s3)CC2)cc1 (centres undefined) | 0 | 0 | 0 | 0 | 0 | ?
CCN(CC)c1ccc(N2C(=O)/C(=C/c3ccccn3)SC2=S)cc1 | 0 | 0 | 0 | 0 | 0 | 0
Cc1ccc(S(=O)(=O)N2CCCN(S(=O)(=O)c3ccc(C)c(C)c3)CC2)cc1C | 0 | 0 | 0 | 0 | 0 | 4.11µM
O=C1CN(C(=O)c2cccc(Br)c2)c2ccccc2N1 | 15µM | ? | ? | 23µM | 5.8µM | 10µM
O=[N+]([O-])c1ccc(N2CCN(S(=O)(=O)c3ccc(Cl)cc3)CC2)cc1NCc1cccnc1 | 0 | 0 | 0[9.22 µM] | 0[9.22 µM] | 0 | 0
NS(=O)(=O)c1ccc(-c2ccc(/C=C3\C(=O)Nc4cc(Cl)ccc43)o2)cc1 | 0 | 0 | ? | ? | 0 | 0
Nc1nc(N)c2cc(Sc3ccc(Cl)cc3)ccc2n1 | 2.6µM | 5.8µM | - | - | ? | ?
Cc1cc(C)c(S(=O)(=O)Nc2ccncc2)cc1C | 0 | 0 | 0 | 0 | 0 | 0
CCOCCCNC(=O)/C(C#N)=C/c1ccc([N+](=O)[O-])o1 | ? | 7.3µM | ? | 5.2µM | 0 | 0
CCCCn1nnnc1C(c1ccccc1)N1CCN(CC)CC1 (centres undefined) | 0 | 0 | - | - | 0 | ?
CCN1CCCC1CNC(=O)c1ccc(Sc2ccccc2Cl)c([N+](=O)[O-])c1 (centres undefined) | 26µM | ? | 0 | ? | 0 | 0
CN1CCN(C(=O)c2ccccc2NC(=O)CCN2C(=O)c3ccccc3C2=O)CC1 | 0 | 0 | 0 | 0 | 0 | 0
CC(=O)CSc1cc(C)nc2c(-c3ccccc3)c(C)nn12 | 0 | 0 | 0 | 0 | ? | ?
O=C(Nc1ccccc1OC(F)F)c1cc2c(s1)CCC2 | 0 | 0 | 0 | ? | 0 | 0
Cc1cc(NC(=O)CSc2nnc(NC(=O)C3CC(=O)N(c4ccccc4)C3)s2)no1 (centres undefined) | 0 | 0 | 0 | 0 | 0 | 0
COc1cc2c(cc1C1C(C#N)=C(N)OC3=C1C(=O)CC(C)(C)C3)OCO2 (centres undefined) | 0 | 0 | 0 | 0 | 0 | 0
O=C(CNS(=O)(=O)c1ccc(Br)s1)NCc1ccccc1 | 0 | 0 | 2.8µM | ? | 0 | 0
COc1ccc(C(=O)COC(=O)C(CCSC)NS(=O)(=O)c2ccc(Cl)cc2)cc1 (centres undefined) | 0 | 0 | 0 | 0 | 0 | 23µM
Nc1ccc2nn(-c3cccc4ccccc34)nc2c1 | 0 | 0 | 18µM | 9.2µM | 0 | 0
O=c1cc(-c2ccccc2)[nH]c2nc3ccccc3n12 | ? | ? | 10µM | 6.5µM | ? | ?
Cc1noc(C)c1S(=O)(=O)Nc1ccccc1Oc1ccccc1 | 0 | 0 | 0 | 0 | 0 | ?
CN(C)c1ccc(/C=C2/C[N+](C)(C)C/C(=C/c3ccc(N(C)C)cc3)C2=O)cc1 | ? | 16µM | ? | ? | 16µM | 0
SMILES | HT1080-NT tox | HT1080 IDH1KD tx | SW480 rerep | MCF10A rereplic | KB-3-1 tox | KB-V1 MDR tox
Cc1ccc(Cl)cc1N1CCN(S(=O)(=O)c2c(C)[nH]c(C)c2C(=O)N2CCCC2)CC1 | 0 | 0 | 0 | 0 | 0 | 0
Cc1ccccc1Nc1nc(-c2ccccc2)c(C(=O)Nc2cccnc2)s1 | 0 | 0 | ? | 23µM | 0 | 0
Cc1nn(CC(=O)Nc2ccc3c(c2)nc(CCN2CCCCC2)n3C)c(=O)c2ccccc12 | ? | 2.82µM | ? | 16.4µM | 0 | 0
c1coc(-c2nnc(-c3ccco3)nn2)c1 | 0 | 0 | 4µM | 0 | 0 | 0
Cc1ccc(C(c2nnnn2Cc2ccccc2)N2CCN(Cc3ccncc3)CC2)cc1 (centres undefined) | - | - | - | - | 0 | 0
COc1cccc2cc(C(=O)OCc3ccccc3)c(=O)oc12 | 0 | 0 | 0 | 0 | 0 | ?
COc1ccc(N(CC(=O)Nc2ccccc2SC)S(C)(=O)=O)cc1OC | 0 | 0 | 0 | 0 | 0 | 0
CCOC(=O)C(C)C(C)=O (centres undefined) | ? | 58µM | 0 | 0 | ? | ?
CCN(CC)c1nc(-c2ccc(Cl)cc2)cc(C(F)(F)F)c1C#N | 0 | 0 | ? | 1.2µM | 0 | 0
COc1ccccc1CN(C)CC(=O)Nc1ccccc1-c1ccccc1 | 0 | 0 | 0 | ? | 0 | ?
CC(=O)c1cccc(N(CC(=O)Nc2ccc(S(=O)(=O)N3CCOCC3)cc2)S(C)(=O)=O)c1 | 0 | 0 | 0 | 0 | 0 | 0
CCOC(=O)c1cc2cc(OC)ccc2n1C1CCN(CCc2ccccc2)CC1 | ? | 18µM | - | - | ? | 0
COc1ccc(CNCCC(c2ccc(OC(C)C)cc2)c2ccccc2OC)cc1OC (centres undefined) | 15µM | 18µM | ? | 0 | ? | ?
CCOC(=O)C(CC)n1cnc2c(oc3ccccc32)c1=O (centres undefined) | 0 | 0 | 0 | ? | 0 | 0
COc1ccc(-c2cc(=O)oc3c(C)c(O)ccc23)cc1 | 0 | 0 | 0 | ? | 0 | 0
COc1ccc(C2CC(c3ccc([N+](=O)[O-])cc3)=NN2C(=O)c2ccccc2)cc1OC (centres undefined) | 0 | 0 | 0 | 0 | 0 | 0
C=CC[n+]1c(-c2ccc(Cl)cc2Cl)csc1Nc1c(C)n(C)n(-c2ccccc2)c1=O | 21µM | 15µM | ? | ? | ? | 0
CCn1c(C)c2c(C)nnc(C)c2c1C | 0 | 0 | 0[9.22 µM] | 0 | 0 | 0
CC(=O)C1=C(O)C(CSCc2ccccc2)N(C)C1=O (centres undefined) | 0 | 0 | 0 | 0 | 0 | 20.6µM
Cc1nc(NCCN2CCOCC2)c2nnn(Cc3c(F)cccc3Cl)c2n1 | 0 | 0 | 0 | 0 | 0 | 18µM
CCOC(=O)c1oc2ccccc2c1NC(=O)Cc1cccs1 | 0 | ? | 0 | 0 | 0 | 15µM
OCCSc1nc(N2CCOCC2)nc(N2CCOCC2)n1 | 0 | 0 | 0 | 0 | 0 | 0
Cc1ccc(NC(=O)CN(c2ccccc2)S(=O)(=O)N(C)C)cc1 | 0 | 0 | 0 | 0 | 0 | 14.6µM
